This note sets out measurements from article PMC7862700, “An all-to-all approach to the identification of sequence-specific readers for epigenetic DNA modifications on cytosine”.

Assay in all cases: DAPPL (digital affinity profiling via proximity ligation, sequencing); 10 mM Tris-HCl pH 7.5, 50 mM NaCl, 1 mM DTT, 4% glycerol, room temperature, 30 min; GST-TFs on glutathione beads, 16-mer random dsDNA library, 0.1% formaldehyde crosslink after washing; high values mean tight binding
In one test the target is T1, FEV (Homo sapiens, UniProt Q99581 1-238).
T1 sequence: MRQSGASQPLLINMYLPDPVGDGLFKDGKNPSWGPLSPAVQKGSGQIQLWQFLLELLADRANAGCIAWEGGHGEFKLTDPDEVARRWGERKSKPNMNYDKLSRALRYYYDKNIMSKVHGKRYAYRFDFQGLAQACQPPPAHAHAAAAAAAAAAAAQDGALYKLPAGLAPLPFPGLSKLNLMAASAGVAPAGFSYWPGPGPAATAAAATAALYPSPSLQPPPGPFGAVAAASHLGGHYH
To be noted: protein: recombinant; tags: N-terminal GST; dsDNA, one strand shown. Put shortly:
(§1)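 Binding signal is given per hexamer as its read frequency for a factor divided by its frequency in the tag-only sample. GST-fused human transcription factors were expressed in yeast, captured on glutathione beads, barcoded with DNA and pooled with that sample, then incubated with 200 nmole of a 16-mer random double-stranded DNA library in Tris/NaCl/DTT/glycerol buffer for 30 min at room temperature. The pools were then washed, crosslinked, proximity-ligated, amplified by PCR and sequenced on an Illumina NextSeq500.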

The target in another test is ETV5 (Homo sapiens, UniProt P41161 1-510). The note with it: protein: recombinant; tags: N-terminal GST; dsDNA, one strand shown. Put shortly:
as §1

A further test deals with HSF1 (Homo sapiens, UniProt Q00613 1-529). To be noted: protein: recombinant; tags: N-terminal GST; chain copies: 3; dsDNA, one strand shown. Put shortly:
as §1

A further test addresses T2, SPIC (Homo sapiens, UniProt Q8N5J4 1-248).
T2 sequence: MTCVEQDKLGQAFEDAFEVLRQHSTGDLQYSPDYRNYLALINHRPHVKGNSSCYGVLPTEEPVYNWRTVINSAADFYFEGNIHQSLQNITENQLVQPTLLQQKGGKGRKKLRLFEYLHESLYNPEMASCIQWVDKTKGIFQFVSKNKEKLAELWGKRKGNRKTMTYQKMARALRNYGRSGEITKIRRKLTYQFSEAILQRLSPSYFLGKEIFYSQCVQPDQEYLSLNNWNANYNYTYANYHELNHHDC
The note with it: protein: recombinant; tags: N-terminal GST; dsDNA, one strand shown. Put shortly: as §1

The target of the next test is ELF4 (Homo sapiens, UniProt Q99607 1-663). To be noted: protein: recombinant; tags: N-terminal GST; dsDNA, one strand shown. A digest of the protocol: as §1
The target in another test is T3, ELK4 (Homo sapiens, UniProt P28324-2 1-405).
T3 sequence: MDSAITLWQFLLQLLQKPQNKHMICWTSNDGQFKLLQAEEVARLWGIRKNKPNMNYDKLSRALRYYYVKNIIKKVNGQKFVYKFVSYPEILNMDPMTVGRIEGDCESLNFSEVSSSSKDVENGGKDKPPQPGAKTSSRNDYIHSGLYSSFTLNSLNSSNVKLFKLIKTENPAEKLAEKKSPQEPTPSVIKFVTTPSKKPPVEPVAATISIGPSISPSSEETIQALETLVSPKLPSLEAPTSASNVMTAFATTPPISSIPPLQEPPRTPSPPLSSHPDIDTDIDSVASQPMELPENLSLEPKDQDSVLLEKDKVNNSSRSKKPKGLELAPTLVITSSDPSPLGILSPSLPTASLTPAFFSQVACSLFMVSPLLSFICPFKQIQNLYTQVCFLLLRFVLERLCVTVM
To be noted: protein: recombinant; tags: N-terminal GST; dsDNA, one strand shown. A digest of the protocol: as §1

The next test concerns the target T4, ETV2 (Homo sapiens, UniProt O00321 1-342).
T4 sequence: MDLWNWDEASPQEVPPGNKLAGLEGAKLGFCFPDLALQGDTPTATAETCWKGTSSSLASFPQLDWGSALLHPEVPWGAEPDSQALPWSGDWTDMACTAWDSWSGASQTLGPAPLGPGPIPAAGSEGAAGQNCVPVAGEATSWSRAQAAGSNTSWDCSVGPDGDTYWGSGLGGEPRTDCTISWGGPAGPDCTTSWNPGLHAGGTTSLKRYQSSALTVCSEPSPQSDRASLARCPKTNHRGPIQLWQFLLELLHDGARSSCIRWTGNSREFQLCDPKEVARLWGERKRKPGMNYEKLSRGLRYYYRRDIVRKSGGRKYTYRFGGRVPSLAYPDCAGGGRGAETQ
The note with it: protein: recombinant; tags: N-terminal GST; dsDNA, one strand shown. A digest of the protocol: as §1

The next test has as its target T5, ELF3 (Homo sapiens, UniProt P78545 1-371).
T5 sequence: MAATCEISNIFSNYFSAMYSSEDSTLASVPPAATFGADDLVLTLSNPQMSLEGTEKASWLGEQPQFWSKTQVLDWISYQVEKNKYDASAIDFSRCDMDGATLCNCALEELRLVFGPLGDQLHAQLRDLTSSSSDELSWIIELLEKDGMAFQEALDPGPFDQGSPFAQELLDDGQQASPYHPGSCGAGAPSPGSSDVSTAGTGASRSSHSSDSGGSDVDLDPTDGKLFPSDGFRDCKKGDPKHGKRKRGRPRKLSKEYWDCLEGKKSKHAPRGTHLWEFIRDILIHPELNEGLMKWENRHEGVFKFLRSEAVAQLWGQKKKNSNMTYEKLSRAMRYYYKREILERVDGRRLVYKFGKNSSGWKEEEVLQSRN
To be noted: protein: recombinant; tags: N-terminal GST; dsDNA, one strand shown. A digest of the protocol:
as §1

For the next test, the target named is CRX (Homo sapiens, UniProt O43186 1-299). To be noted: protein: recombinant; tags: N-terminal GST; dsDNA, one strand shown. Put shortly: as §1
A further test concerns the target ETV1 (Homo sapiens, UniProt P50549 1-477). The note with it: protein: recombinant; tags: N-terminal GST; dsDNA, one strand shown. Put shortly: as §1
The target of a further test is T6, ERF (Homo sapiens, UniProt P50548 1-548).
T6 sequence: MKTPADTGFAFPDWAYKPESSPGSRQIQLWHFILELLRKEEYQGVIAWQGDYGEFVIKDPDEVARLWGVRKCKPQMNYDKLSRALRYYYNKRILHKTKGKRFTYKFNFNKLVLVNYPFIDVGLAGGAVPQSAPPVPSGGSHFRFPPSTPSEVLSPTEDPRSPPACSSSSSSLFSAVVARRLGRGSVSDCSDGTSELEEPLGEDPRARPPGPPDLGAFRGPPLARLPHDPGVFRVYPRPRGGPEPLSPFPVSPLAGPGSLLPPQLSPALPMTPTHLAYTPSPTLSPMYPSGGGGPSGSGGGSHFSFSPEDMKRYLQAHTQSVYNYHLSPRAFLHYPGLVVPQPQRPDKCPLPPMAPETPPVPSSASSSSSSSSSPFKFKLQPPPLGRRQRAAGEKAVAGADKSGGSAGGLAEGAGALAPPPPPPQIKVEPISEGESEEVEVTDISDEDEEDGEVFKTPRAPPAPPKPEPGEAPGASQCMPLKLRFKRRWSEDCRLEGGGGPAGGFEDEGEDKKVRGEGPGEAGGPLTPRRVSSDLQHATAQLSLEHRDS
The note with it: protein: recombinant; tags: N-terminal GST; dsDNA, one strand shown. A digest of the protocol:
as §1

For the next test, the target named is T7, ETV3L (Homo sapiens, UniProt Q6ZN32 1-361).
T7 sequence: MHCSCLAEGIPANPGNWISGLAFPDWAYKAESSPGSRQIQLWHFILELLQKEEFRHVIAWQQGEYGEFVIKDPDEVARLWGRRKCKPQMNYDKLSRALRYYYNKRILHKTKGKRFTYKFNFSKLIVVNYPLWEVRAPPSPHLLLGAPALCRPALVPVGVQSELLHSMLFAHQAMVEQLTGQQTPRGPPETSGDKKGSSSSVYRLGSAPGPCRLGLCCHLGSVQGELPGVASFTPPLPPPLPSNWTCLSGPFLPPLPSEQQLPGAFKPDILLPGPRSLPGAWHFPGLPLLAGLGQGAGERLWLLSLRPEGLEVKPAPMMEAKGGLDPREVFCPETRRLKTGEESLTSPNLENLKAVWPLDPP
The note with it: protein: recombinant; tags: N-terminal GST; dsDNA, one strand shown. Put shortly:
as §1

The next test has as its target T8, ETS2 (Homo sapiens, UniProt P15036 1-469).
T8 sequence: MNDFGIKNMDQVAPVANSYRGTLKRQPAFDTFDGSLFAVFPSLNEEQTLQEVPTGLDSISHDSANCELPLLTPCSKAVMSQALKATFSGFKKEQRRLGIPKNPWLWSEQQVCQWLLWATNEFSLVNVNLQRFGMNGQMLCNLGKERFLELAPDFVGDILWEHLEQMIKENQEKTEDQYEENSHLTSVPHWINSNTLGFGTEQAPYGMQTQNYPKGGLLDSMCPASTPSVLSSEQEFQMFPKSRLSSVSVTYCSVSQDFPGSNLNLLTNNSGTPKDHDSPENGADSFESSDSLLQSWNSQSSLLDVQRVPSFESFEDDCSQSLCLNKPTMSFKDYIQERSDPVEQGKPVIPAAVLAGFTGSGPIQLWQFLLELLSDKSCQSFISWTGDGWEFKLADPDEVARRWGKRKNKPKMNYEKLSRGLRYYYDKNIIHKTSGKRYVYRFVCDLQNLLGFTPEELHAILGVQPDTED
The note with it: protein: recombinant; tags: N-terminal GST; dsDNA, one strand shown. Put shortly: as §1

Another test addresses T9, SPDEF (Homo sapiens, UniProt O95238 1-335).
T9 sequence: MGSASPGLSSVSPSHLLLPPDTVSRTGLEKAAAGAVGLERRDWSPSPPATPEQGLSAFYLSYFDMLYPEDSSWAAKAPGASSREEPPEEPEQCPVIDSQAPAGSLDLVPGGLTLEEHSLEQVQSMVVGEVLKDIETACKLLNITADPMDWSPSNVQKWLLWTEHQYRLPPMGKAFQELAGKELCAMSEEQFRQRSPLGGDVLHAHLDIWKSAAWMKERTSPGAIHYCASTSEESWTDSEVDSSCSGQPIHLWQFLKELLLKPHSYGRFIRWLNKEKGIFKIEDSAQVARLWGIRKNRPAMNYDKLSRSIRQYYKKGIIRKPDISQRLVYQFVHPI
To be noted: protein: recombinant; tags: N-terminal GST; dsDNA, one strand shown. Put shortly: as §1

A further test has as its target T10, ETV7 (Homo sapiens, UniProt Q9Y603 1-341).
T10 sequence: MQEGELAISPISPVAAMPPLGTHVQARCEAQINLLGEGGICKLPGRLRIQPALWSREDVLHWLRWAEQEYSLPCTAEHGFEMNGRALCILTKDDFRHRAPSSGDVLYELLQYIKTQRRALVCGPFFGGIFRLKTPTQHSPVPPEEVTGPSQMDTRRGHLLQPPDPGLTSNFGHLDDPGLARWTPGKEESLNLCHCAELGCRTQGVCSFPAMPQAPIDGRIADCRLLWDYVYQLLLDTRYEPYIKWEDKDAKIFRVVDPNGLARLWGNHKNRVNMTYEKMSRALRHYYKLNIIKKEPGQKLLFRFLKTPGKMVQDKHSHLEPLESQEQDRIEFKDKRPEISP
To be noted: protein: recombinant; tags: N-terminal GST; dsDNA, one strand shown. A digest of the protocol: as §1

In a further test the target is T11, ELF5 (Homo sapiens, UniProt Q9UKW6-2 1-255).
T11 sequence: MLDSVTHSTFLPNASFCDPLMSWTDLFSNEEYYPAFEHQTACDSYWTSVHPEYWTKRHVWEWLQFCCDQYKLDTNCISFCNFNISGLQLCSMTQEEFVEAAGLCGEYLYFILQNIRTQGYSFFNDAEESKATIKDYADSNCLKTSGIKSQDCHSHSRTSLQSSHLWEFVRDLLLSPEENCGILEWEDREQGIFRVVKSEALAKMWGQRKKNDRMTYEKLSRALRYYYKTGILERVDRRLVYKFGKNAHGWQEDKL
To be noted: protein: recombinant; tags: N-terminal GST; dsDNA, one strand shown. Put shortly: as §1

Another test has as its target T12, ETV3 (Homo sapiens, UniProt P41162-2 1-143).
T12 sequence: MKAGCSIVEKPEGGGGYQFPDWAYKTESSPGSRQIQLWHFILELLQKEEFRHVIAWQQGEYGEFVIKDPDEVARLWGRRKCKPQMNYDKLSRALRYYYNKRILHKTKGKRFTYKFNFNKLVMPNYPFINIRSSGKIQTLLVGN
The note with it: protein: recombinant; tags: N-terminal GST; dsDNA, one strand shown. A digest of the protocol: as §1

For another test, the target named is ETV6 (Homo sapiens, UniProt P41212 1-452). The note with it: protein: recombinant; tags: N-terminal GST; dsDNA, one strand shown. A digest of the protocol:
as §1

ELF4, sequence (Q99607 whole entry): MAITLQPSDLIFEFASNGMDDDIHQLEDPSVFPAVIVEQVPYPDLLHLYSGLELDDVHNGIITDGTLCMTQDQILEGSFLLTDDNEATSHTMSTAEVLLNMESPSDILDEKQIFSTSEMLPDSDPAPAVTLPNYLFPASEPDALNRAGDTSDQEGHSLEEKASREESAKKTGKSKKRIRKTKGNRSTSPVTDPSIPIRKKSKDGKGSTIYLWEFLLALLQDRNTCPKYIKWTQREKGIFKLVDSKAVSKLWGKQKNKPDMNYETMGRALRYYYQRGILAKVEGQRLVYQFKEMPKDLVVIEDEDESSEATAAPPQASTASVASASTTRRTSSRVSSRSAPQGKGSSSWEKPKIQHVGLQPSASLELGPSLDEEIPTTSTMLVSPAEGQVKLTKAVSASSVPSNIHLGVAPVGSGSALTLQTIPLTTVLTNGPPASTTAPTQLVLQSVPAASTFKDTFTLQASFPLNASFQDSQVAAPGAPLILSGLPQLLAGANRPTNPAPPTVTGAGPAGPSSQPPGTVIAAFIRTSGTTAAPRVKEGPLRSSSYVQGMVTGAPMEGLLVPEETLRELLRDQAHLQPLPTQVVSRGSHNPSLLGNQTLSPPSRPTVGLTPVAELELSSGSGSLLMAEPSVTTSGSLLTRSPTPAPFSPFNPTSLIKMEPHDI
ETV6, sequence (P41212 whole entry): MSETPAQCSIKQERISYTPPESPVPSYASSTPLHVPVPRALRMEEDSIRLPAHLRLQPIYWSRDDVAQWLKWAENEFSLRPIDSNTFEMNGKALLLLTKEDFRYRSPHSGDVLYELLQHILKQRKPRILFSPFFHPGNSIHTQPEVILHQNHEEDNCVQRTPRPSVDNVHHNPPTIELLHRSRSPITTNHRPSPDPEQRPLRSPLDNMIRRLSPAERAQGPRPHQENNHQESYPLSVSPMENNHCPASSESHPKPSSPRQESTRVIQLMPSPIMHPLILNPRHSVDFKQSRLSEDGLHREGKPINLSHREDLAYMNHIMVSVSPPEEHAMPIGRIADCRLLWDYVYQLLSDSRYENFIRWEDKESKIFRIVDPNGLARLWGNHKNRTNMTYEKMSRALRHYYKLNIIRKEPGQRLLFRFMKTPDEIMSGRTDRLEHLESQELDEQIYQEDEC
ETV1, sequence (P50549 whole entry): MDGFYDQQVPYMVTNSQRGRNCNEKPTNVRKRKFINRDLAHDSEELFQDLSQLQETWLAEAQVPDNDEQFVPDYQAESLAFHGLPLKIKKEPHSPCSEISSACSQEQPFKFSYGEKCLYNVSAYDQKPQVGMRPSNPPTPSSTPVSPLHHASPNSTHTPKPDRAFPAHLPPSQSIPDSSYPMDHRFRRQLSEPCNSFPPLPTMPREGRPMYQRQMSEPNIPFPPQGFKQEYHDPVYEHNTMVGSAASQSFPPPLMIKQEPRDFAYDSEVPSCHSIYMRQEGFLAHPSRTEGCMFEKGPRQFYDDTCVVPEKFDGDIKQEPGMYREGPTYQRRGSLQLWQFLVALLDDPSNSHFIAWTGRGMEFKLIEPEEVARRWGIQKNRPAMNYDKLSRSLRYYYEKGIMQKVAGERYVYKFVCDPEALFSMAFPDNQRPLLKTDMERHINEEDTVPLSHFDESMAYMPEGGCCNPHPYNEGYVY
CRX, sequence (O43186 whole entry): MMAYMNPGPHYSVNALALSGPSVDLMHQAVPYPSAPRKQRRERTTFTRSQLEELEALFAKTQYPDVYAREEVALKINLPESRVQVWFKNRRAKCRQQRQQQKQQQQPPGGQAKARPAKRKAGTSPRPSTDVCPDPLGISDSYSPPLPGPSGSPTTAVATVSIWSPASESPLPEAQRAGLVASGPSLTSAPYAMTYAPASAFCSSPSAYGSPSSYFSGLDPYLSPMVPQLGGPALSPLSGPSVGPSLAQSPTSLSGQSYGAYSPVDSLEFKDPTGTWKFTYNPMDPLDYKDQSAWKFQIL
ETV5, sequence (P41161 whole entry): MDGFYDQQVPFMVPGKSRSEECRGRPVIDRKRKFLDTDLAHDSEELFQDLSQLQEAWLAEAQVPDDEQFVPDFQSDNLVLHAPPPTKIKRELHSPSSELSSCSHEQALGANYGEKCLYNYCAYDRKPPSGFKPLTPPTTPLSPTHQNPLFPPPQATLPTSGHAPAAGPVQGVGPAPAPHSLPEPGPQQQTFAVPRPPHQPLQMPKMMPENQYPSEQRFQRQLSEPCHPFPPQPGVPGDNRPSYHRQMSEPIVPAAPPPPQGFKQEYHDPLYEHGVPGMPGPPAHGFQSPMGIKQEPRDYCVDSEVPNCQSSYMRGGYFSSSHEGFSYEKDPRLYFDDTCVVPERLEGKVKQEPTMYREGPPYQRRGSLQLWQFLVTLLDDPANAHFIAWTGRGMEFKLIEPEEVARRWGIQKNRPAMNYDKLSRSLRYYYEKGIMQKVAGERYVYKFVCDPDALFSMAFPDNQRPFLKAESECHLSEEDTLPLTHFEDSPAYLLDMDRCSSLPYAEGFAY
HSF1, sequence (Q00613 whole entry): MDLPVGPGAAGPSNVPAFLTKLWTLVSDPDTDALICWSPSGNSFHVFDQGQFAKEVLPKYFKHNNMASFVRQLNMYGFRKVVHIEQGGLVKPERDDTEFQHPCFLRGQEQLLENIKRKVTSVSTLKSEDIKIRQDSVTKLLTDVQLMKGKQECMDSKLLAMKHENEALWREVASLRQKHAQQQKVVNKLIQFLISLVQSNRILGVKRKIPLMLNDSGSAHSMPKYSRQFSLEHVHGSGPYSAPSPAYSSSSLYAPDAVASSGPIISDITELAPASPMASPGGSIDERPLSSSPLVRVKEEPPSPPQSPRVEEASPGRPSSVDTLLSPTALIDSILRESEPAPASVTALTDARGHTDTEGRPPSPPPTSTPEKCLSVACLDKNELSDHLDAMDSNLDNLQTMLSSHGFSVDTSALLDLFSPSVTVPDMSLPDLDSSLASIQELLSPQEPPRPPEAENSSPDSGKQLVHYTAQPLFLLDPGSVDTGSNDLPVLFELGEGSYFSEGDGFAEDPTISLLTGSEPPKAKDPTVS

Take CATATT: the binding signal with FEV is 1.22 fold enrichment (6-mer frequency, TF over GST control); with ETV5, 1.26 fold enrichment (6-mer frequency, TF over GST control); with HSF1 it was 1.31 fold enrichment (6-mer frequency, TF over GST control); in the test with SPIC, 1.12 fold enrichment (6-mer frequency, TF over GST control); with ELF4, 1.32 fold enrichment (6-mer frequency, TF over GST control); in the test with ELK4, 1.29 fold enrichment (6-mer frequency, TF over GST control). In addition, the binding signal is 1.43 fold enrichment (6-mer frequency, TF over GST control) with ETV2; 1.35 fold enrichment (6-mer frequency, TF over GST control) with ELF3; 1.33 fold enrichment (6-mer frequency, TF over GST control) with CRX; 1.25 fold enrichment (6-mer frequency, TF over GST control) with ETV1; 1.32 fold enrichment (6-mer frequency, TF over GST control) with ERF; 1.29 fold enrichment (6-mer frequency, TF over GST control) with ETV3L. The binding signal with ETS2 was 1.22 fold enrichment (6-mer frequency, TF over GST control); with SPDEF, 1.24 fold enrichment (6-mer frequency, TF over GST control); with ETV7, 1.19 fold enrichment (6-mer frequency, TF over GST control); in the test with ELF5, 1.23 fold enrichment (6-mer frequency, TF over GST control); in the test with ETV3 it was 1.24 fold enrichment (6-mer frequency, TF over GST control); with ETV6, 1.25 fold enrichment (6-mer frequency, TF over GST control).
